Source: PubChem BioAssay (NCI)
About 79,000 compounds went through this panel and 15% of them were active in at least one assay; those are over-represented in the sample as a whole. Activity calls are given as the source filed them. No stated cut-off is given here; in the data, active means growth inhibition above about 70%; inactive means the rest. Where a SMILES comes first, the peptide text is derived from it. [ ]: non-standard residue; d: D form. The star is where a group is joined. ξ: configuration not given here. X14 = COC1=CC(=O)N(C(=O)C(O*)C(C)C)C1Cc1ccccc1; ξNMe2Val = CC(C)C(C(=O)*)N(C)C; NMeV = CN[CH](C(=O)O)C(C)C

Columns and labels:
[1] = NCI Yeast Anticancer Drug Screen. Data for the rad50 strain (AID 155);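 further: 0% = growth of vehicle-only cultures of the same strain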; settings: S. cerevisiae rad50 strain growth inhibition; at 50.0 µM; hits give high values
In short: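 Compounds were tested on a yeast strain with an engineered DNA damage repair alteration; the reported value is growth inhibition normalised to vehicle treatment.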

[2] = NCI Yeast Anticancer Drug Screen. Data for the mec2-1 strain (AID 157); settings: S. cerevisiae mec2-1 strain, at 50.0 µM, hits give high values
In short: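 Growth inhibition is read against vehicle-treated controls after compound exposure of the mec2-1 yeast strain, which is defective in DNA damage repair or cell cycle control.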

[3] = NCI Yeast Anticancer Drug Screen. Data for the sgs1 mgt1 strain (AID 161);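 further: 0% = growth of cultures given vehicle only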; settings: S. cerevisiae sgs1 mgt1 strain, at 50.0 µM, hits give high values
In short: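 This yeast growth screen uses a strain with defined DNA-repair lesions; compound-treated growth is compared with vehicle-treated growth.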

[4] = NCI Yeast Anticancer Drug Screen. Data for the cln2 rad14 strain (AID 165);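 further: 0% = growth equal to vehicle treated cultures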; settings: S. cerevisiae cln2 rad14 strain, at 50.0 µM, hits give high values
In short: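 Growth inhibition, relative to vehicle-treated controls, is the read-out. The test organism is a yeast strain with defined genetic alterations, cln2 rad14.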

[5] = NCI Yeast Anticancer Drug Screen. Data for the bub3 strain (AID 167); settings: S. cerevisiae bub3 mutant strain, at 50.0 µM, hits give high values
In short: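 Growth of a checkpoint-deficient yeast mutant is measured after compound exposure. Values represent inhibition relative to vehicle.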

[6] = NCI Yeast Anticancer Drug Screen. Data for the mlh1 rad18 strain (AID 175); settings: S. cerevisiae mlh1 rad18 strain growth inhibition; at 50.0 µM; hits give high values
In short: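 Cells of a genetically altered yeast strain, deficient in DNA damage repair, were treated with compound. Their growth was then compared with that of vehicle-treated cultures to give inhibition.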

Measured: growth inhibition

C[C@@H]1C[C@@H]2c3cccc4c3c(cn4CO)C[C@H]2N(C)C1
inactive: [1] 8.55% | [2] -24.6% | [3] 28.6% | [4] 3.4% | [5] 0.55% | [6] 8.15%

CC(=O)Nc1nc2c(ncn2C2OCC(OC(C)=O)C(OC(C)=O)C2OC(C)=O)c(=O)[nH]1 (stereo not drawn) (tested in a mixture with another compound)
inactive: [1] 4.1% | [2] -4.35% | [3] 2.65% | [4] -6.9% | [5] 6.1% | [6] 6.95%

O=C1CCCN1CC#CCN1CCCC1
inactive: [1] -13.8% | [2] -20.9% | [3] 16.9% | [4] 3.3% | [5] 8.55% | [6] 6.2%

CC(=O)c1cn(Cc2ccccc2)c2ccccc12
inactive: [1] 5.75% | [2] -14.2% | [3] -6.7% | [4] -73.5% | [5] -19.6% | [6] -2.9%

FC(F)(F)c1ccc2c(c1)N(CCCl)c1ccccc1S2
inactive: [1] 4.3% | [2] -8.05% | [3] -2.4% | [4] -79.2% | [5] 1.5% | [6] -4.6%

CCC[P+](CCC)(CCC)CCCCCCCCCC[P+](CCC)(CCC)CCC
inactive: [1] -2.65% | [2] -13% | [3] 2.05% | [4] -21.2% | [5] -1.15% | [6] -0.5%

C/C(CC(C)(C)N1CC1)=N\N
inactive: [1] -19.7% | [2] -12.8% | [3] -7.75% | [4] -20.1% | [5] -7.95% | [6] -8.95%

O=S(=O)(C(Cl)Cl)C(Cl)(Cl)S(=O)(=O)C(Cl)Cl
inactive: [1] -11.4% | [2] -53% | [3] 5.8% | [4] -40.2% | [5] 5.1% | [6] 13.1%

O=C1NCN(c2ccccc2)C12CCN(Cc1ccccc1)CC2
inactive: [1] -4.6% | [2] -23.7% | [3] 14.6% | [4] 12.3% | [5] 3.1% | [6] 5.5%

O=[N+]([O-])c1cc(S(=O)(=O)F)cc(Cl)c1S
active: [1] 98.9% | [2] 99% | [3] 98.8% | [4] 90.5% | [5] 98.8% | [6] 98.8%

CCNC1CCCCC1
inactive: [1] 26.3% | [2] -5.45% | [3] -14.2% | [4] 29.1% | [5] -19.1% | [6] 20.1%

O=C(CCCN1CCC2(CC1)C(=O)NCN2c1ccccc1)c1ccccc1
inactive: [1] -17.6% | [2] -2.65% | [3] -0.85% | [4] -18.4% | [5] 2.35% | [6] -2.15%

CCC(=O)OC1(c2ccccc2)CCN(CCC(O)c2ccccc2)CC1C (stereo not drawn)
inactive: [1] -14.9% | [2] -1.45% | [3] 1.45% | [4] -34.9% | [5] 1.1% | [6] 6.2%

CC(CCC#N)([N+](=O)[O-])[N+](=O)[O-]
inactive: [1] 17.1% | [2] 12.8% | [3] 4.35% | [4] 0.5% | [5] 10.3% | [6] 12.9%

O=C1CN2CCC1CC2
inactive: [1] 10.3% | [2] -47% | [3] -3.25% | [4] 12.6% | [5] -23.2% | [6] 10.8%

O=C(COc1ccccc1Cl)Nc1ccc[n+](Cc2ccc(S(=O)(=O)F)cc2)c1
inactive: [1] -20.9% | [2] -21.2% | [3] 2.9% | [4] -42.2% | [5] -3.15% | [6] -0.7%

C[C@]12CC[C@H]3[C@@H](CC[C@]4(O)C[C@@H](O)CC[C@]34CO)[C@@]1(O)CC[C@@H]2C1=CC(=O)OC1
inactive: [1] -6.1% | [2] -23.1% | [3] -17.6% | [4] 0.45% | [5] 1.35% | [6] -16.9%

COc1ccc2c3c1OC1C(OC)(OC)CC4(C=C2)CN(C)CCC314 (stereo not drawn)
inactive: [1] -31% | [2] -22.4% | [3] -20.4% | [4] -11.4% | [5] -23.9% | [6] -11.8%

COc1ccc(OC)c(CCc2cc(OC)ccc2OC)c1
inactive: [1] -7.85% | [2] -13.2% | [3] -9.95% | [4] -40.1% | [5] 13.2% | [6] -28%

CC[N+](C)(C)c1ccc(C)c(OC(=O)NC)c1
inactive: [1] -4.35% | [2] -11.2% | [3] -0.2% | [4] -24.8% | [5] 15.3% | [6] -0.45%

NC(=Nc1ccccc1)Nc1ccccc1 (tested in a mixture with another compound)
inactive: [1] -1.65% | [2] -12.1% | [3] 1.7% | [4] 13.2% | [5] 6.4% | [6] 6.35%

CCOP(=O)(Cc1ccc(Cl)cc1)OCC
inactive: [1] 33.8% | [2] 7.9% | [3] 17.6% | [4] 21.4% | [5] 15.2% | [6] 8.05%

O=C1NCCCC1(Cl)Cl
inactive: [1] 4.75% | [2] -1.25% | [3] 4.2% | [4] -16.3% | [5] -10.6% | [6] 13.2%

ClCCCCBr
inactive: [1] 17.6% | [2] -14.2% | [3] 20.4% | [4] 13.5% | [5] 2.4% | [6] 18.8%

C/C=C1\C[C@@H]2C(OC)Nc3cc(O)c(OC)cc3C(=O)N2C1 (stereo partly drawn)
inactive: [4] 56.9% | [6] 31.7%
active: [1] 77.5% | [2] 70.7% | [3] 84% | [5] 81.3%

CCCCCCCCCCCCN(C)C
inactive: [1] 45.4% | [2] 28.7% | [3] 35.9% | [4] -6.2% | [5] 29.1% | [6] 37.9%

NC(N)=NN(N=O)C1CCCCC1
inactive: [1] 4.35% | [2] 5.05% | [3] -7.85% | [4] -34.8% | [5] -10.5% | [6] 5.8%

O=C(CC(=O)C(F)(F)F)c1cccs1
inactive: [1] -6.15% | [2] -11.6% | [3] 1.1% | [4] 12.3% | [5] 11.9% | [6] -13.1%

CCOc1cc(OCC)c(OCC)cc1/C=C/[N+](=O)[O-]
active: [1] 90% | [2] 92.7% | [3] 93.7% | [4] 77% | [5] 89.5% | [6] 95.2%

COC1=CC(=O)N(C(=O)C(OC(=O)C2CCCN2C(=O)C2CCCN2C(=O)C(C(C)C)N(C)C(=O)C(NC(=O)C(C(C)C)N(C)C)C(C)C)C(C)C)C1Cc1ccccc1 (stereo not drawn) (ξNMe2Val-V[NMeV]PP-X14; configuration not given here)
inactive: [1] 16.9% | [2] -21.4% | [3] -4.25% | [4] -7.6% | [5] 28.9% | [6] -32.6%

CCCCN1CCC2(C)c3cc(O)ccc3CC1C2CC (stereo not drawn)
inactive: [1] 6.8% | [2] 9.5% | [3] 4.4% | [4] -46.6% | [5] 11.3% | [6] 12.7%

CCC1(CC)C(=O)NC(=NCCCC(N)C(=O)O)NC1=O (stereo not drawn)
inactive: [1] 8.75% | [2] -3.05% | [3] 8.15% | [4] 11.4% | [5] 23.6% | [6] 7.4%

C/C(CCl)=N\NC1=NC(C)(CCl)P(=O)(NNc2ncccn2)S1 (stereo not drawn)
inactive: [1] 8.05% | [2] 11.2% | [3] 5.2% | [4] 11% | [5] 8.85% | [6] 7.35%

O=[N+]([O-])c1cccc(P(=O)(O)O)c1
inactive: [1] -7.3% | [2] 53.5% | [3] 3.35% | [4] 5.25% | [5] -4.5% | [6] 0.85%

CC(=O)C(N)Cc1ccccc1 (stereo not drawn)
inactive: [1] 24.4% | [2] 17.2% | [3] 10% | [4] -26.6% | [5] 23.2% | [6] 15.2%

c1ccc([Se+](c2ccccc2)c2ccccc2)cc1
inactive: [1] 16.8% | [2] -46.5% | [3] 1.75% | [4] -10.1% | [5] -1.55% | [6] 17.9%

O.O=[N+]([O-])O.[NH2-].[NH2-].[Pt+2]
inactive: [1] 22.9% | [2] 20.4% | [3] 8.6% | [4] 15.2% | [5] 4.55% | [6] 31.4%

CCC1(O)N=C(c2ccccc2)c2ccccc2-n2cccc21 (stereo not drawn)
inactive: [1] 1.7% | [2] 4.25% | [3] 8.65% | [4] 0.55% | [5] 2.2% | [6] 6.5%
